Experimental data taken from PubChem BioAssay (Tox21).
Inconclusive results are not listed. A number with no mark means an inactive call. Calls of active or inactive are those of the source. Calls come from the whole dose curve; as a rule, active = well fitted cell-killing curve with a large enough effect in the repeat runs; inconclusive = weak or mixed curves, or effect the other way; inactive = flat fitted curve, though single readings scatter.

Assay: qHTS assay to identify small molecule antagonists of the retinoid acid receptor (RAR) signaling pathway - cell viability counter screen (AID 1159551); note: nearly all actives have a fitted effect of over 35% in size
Settings: C3RL4 cells viability, ATP luminescence (CellTiter-Glo), 6 h; series mostly up to 92.4 µM
In short: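 C3RL4 cells were seeded overnight at 37 C, then treated with compounds plus 1 uM (final) retinol for 6 h at 37 C. Viability was read as ATP by CellTiter-Glo luminescence after 30 min at room temperature.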
% is set by controls: 0 for no effect and ±100 for the full control effect.

| Compound | outcome | activity change, negative = cytotoxicity |
| --- | --- | --- |
| CC(CC(=O)O)CC(C)(C)C (configuration not stated) | inactive | – |
| Nc1ccc(/C=C/c2ccc(N)cc2S(=O)(=O)O)c(S(=O)(=O)O)c1 | – | 2.39% [at 0.349 µM] |
| COc1ccc(NS(=O)(=O)c2ccc(N)cc2)nn1 | inactive | – |
| CCCCCCCCCCCCC1CO1 (configuration not stated) | inactive | – |
| CC(C)C(=O)c1ccccc1 | inactive | – |
| CCCCCCCCCCC | inactive | – |
| CC(Cl)COP(=O)(OCC(C)Cl)OCC(C)Cl (configuration not stated) | inactive | – |
| CN(C)CCOCCN(C)CCO | inactive | – |
| CC(C)(CO)[C@@H](O)C(=O)NCCCO | inactive | – |
| CC(=O)OC(C)c1ccccc1 (configuration not stated) | inactive | – |
| C=CCOCC(CO)(COCC=C)COCC=C | inactive | – |
| Cc1ncc([N+](=O)[O-])n1CC(O)CCl (configuration not stated) | inactive | – |
| CCCCC(CC)COC(=O)c1ccccc1 (configuration not stated) | inactive | – |
| CCN(CCO)c1cccc(C)c1 | inactive | – |
| CN=C(NC#N)NCCSCc1csc(N=C(N)N)n1 | inactive | – |
| CC1CCC(C(C)(C)S)C(=O)C1 (configuration not stated) | inactive | – |
| O=CN1CCOCC1 | inactive | – |
| Cc1c(C(C)C)c(=O)n(-c2ccccc2)n1C | inactive | – |
| CCCCCCCCCCCCCCCCCCN(C)C | inactive | – |

| Compound | outcome | activity change, negative = cytotoxicity |
| --- | --- | --- |
| O=C(O)CCNC(=O)c1ccccc1 | inactive | – |
| COc1ccc(OC)c(NC(=O)CC(C)=O)c1 | inactive | – |
| CCN(CCC#N)c1ccccc1 | inactive | – |
| O=C(CN1CCN(Cc2ccc3c(c2)OCO3)CC1)N1c2ccccc2Sc2ccccc21 | inactive | – |
| O=C(O)c1ccccc1C(=O)Nc1ccc(S(=O)(=O)Nc2nccs2)cc1 | inactive | – |
| O=c1[nH]c(=O)c2ccccc2o1 | inactive | – |
| CCC1COC(=O)O1 (configuration not stated) | inactive | – |
| C=CCOc1cc(Cl)ccc1C(=O)NCCN(CC)CC | inactive | – |
| Cc1cccc(NC(=S)N(C)C)c1 | inactive | – |
| O=C(COCCOCCOCC(=O)Nc1c(I)cc(I)c(C(=O)O)c1I)Nc1c(I)cc(I)c(C(=O)O)c1I | inactive | – |
| C=CCOc1c(Br)cc(Br)cc1Br | inactive | – |
| NC(=O)NC(=O)Cc1ccccc1 | inactive | – |
| FC(F)(F)/C(=N\OCC1OCCO1)c1ccc(Cl)cc1 | inactive | – |
| CCOc1ccc(NC(=O)OC(C)C)cc1OCC | inactive | – |
| CC(=O)/C=C/c1ccco1 | inactive | – |
| CCC(=O)OCCC(C)CCC=C(C)C (configuration not stated) | inactive | – |
| CCCCCCCCC(=O)OCC | inactive | – |
| CCCCCCCCCCCCCCCCI | – | -0.67% [at 19 µM] |
